Reference: paper PMC4552634, “A New Set of Chemical Starting Points with Plasmodium falciparum Transmission-Blocking Potential for Antimalarial Drug Discovery” (PLoS ONE, 2015)
Screen size: about 13,000 compounds; about 3,200 (25%) showed an effect of 50% or more. Some of the results follow.

Each compound was assayed on P. falciparum stage V gametocytes. Conditions: 48 h, 5 µM; inhibitor.
Parameters: BacTiter-Glo ATP luminescence viability of purified stage V gametocytes in 384-well plates, per cent inhibition versus DMSO
For `CCc1cn2c3c(cc(C(=O)N[C@@H](Cc4ccccc4)[C@H](O)CNC(C)(C)CCCC(C)C)cc13)N(C)S(=O)(=O)C2` [TCMDC-135400], the “% Inhibition” value was 80.58%.
With `Cc1nc(N)nc(N)c1OCCCOc1ccccc1Br` [TCMDC-131364] the “% Inhibition” value was -0.5645%.
With `COC(=O)c1ccc(C(=O)NCCCCN2CCC(c3ccc4c(c3OC)CCCC4)CC2)cc1-c1ccc(C(F)(F)F)cc1` [TCMDC-138705] the “% Inhibition” value was -64.43%.
With `CC(C)c1ccc(C=CC(=O)NC2CCC(CN3CCC(c4c[nH]c5ccccc45)CC3)CC2)cc1` (stereo not drawn) [TCMDC-139936] the “% Inhibition” value was 103.3%.
With `CCCCCN1CCN(Cc2cccc(NC(=O)c3ccc(Cl)c(Cl)c3)c2)CC1` [TCMDC-134616] the “% Inhibition” value was -65.82%.
In the case of `O=C(Cc1ccc([N+](=O)[O-])cc1)N1CCc2cc3nccc(N4CCN5CCC[C@@H]5C4)c3cc21` [TCMDC-140039], the “% Inhibition” value is reported as -19.96%.
In the case of `COc1ccc2[nH]c(C(=O)Nc3ccc4nc(-c5ccccc5)[nH]c4c3)cc2c1` [TCMDC-134305], the “% Inhibition” value is reported as -25.97%.
For `Cn1c(=O)c2cc(C(=O)NCCCN3CCCCCC3)sc2c2ccccc21` [TCMDC-123889], the “% Inhibition” value was 59.14%.
`O=c1ccc(CNc2nc(NCCc3ccccc3)nc3cc(Cl)ccc23)c[nH]1` [TCMDC-136510] was tested, and the “% Inhibition” value was 52.65%.
`CCCN(CCC)CCCNc1ccc(C(=O)Nc2ccc(C(C)C)cc2)cc1[N+](=O)[O-]` [TCMDC-125688] was tested, and the “% Inhibition” value was 90.5%.
For `COc1ccc(CNc2ncnc3c2[nH]c2ccc(F)cc23)cc1` [TCMDC-124466], the “% Inhibition” value was 15.1%.
For `CC(C)C(NC(=O)Cc1cccc2ccccc12)C(=O)Nc1cccc(C#N)c1` (stereo not drawn) [TCMDC-125329], the “% Inhibition” value was -6.888%.
For `N=C(N)c1nc2ccccc2s1` [TCMDC-123945], the “% Inhibition” value was 9.097%.
With `Clc1ccc(-c2ccc(CNCCCN3CCCC3)cc2)cc1` [TCMDC-140148] the “% Inhibition” value was 75.83%.
In the case of `COc1ccc(C2CC(c3cccs3)=NN2C(=O)COc2cccc3c2CCCC3O)cc1OC` (stereo not drawn) [TCMDC-125033], the “% Inhibition” value is reported as 11.22%.
`Cc1cc(=O)c2cc(Oc3cccc(OC(F)(F)F)c3)ccc2[nH]1` [TCMDC-132124] was tested, and the “% Inhibition” value was -25.2%.
For `Nc1ncc(-c2cn[nH]c2)cc1-c1nc2ccc(F)cc2[nH]1` [TCMDC-133559], the “% Inhibition” value was 26.39%.
In the case of `CCCc1cc(Cc2cnc(N)nc2N)cc(CC)c1O` [TCMDC-138059], the “% Inhibition” value is reported as -83.65%.
In the case of `CCn1c(-c2nonc2N)nc2c(-c3cccc(NC(=O)NC45CC6CC(CC(C6)C4)C5)c3)ncc(OCCCN)c21` [TCMDC-136246], the “% Inhibition” value is reported as 20.74%.
For `CN1CCN(c2ccnc3ccc(NC(=O)Nc4ccc5ccccc5c4)cc23)CC1` [TCMDC-139343], the “% Inhibition” value was -1.403%.
With `C[C@@H]([C@@H](CCCCc1ccccc1)C(=O)N[C@H](C(=O)Nc1cccnc1)C(C)(C)C)N(O)C=O` [TCMDC-138380] the “% Inhibition” value was -15.27%.
With `CN1CCN(c2cccc(NC(=O)c3ccc(-c4ccc(C#N)cc4)cc3)c2)CC1` [TCMDC-138669] the “% Inhibition” value was -26.05%.
`CN(C)CCCOc1ccc(CN2CC[C@H](NC(=O)c3ccc(Cl)c(Cl)c3)C2)cc1Cl` [TCMDC-140272] was tested, and the “% Inhibition” value was 19.07%.
`OC(CN1CCN(c2cccc(Cl)c2)CC1)C(c1ccccc1)c1ccccc1` (stereo not drawn) [TCMDC-123456] was tested, and the “% Inhibition” value was 0.2376%.
With `CCc1c(CCNCCCCCCNCCc2ccc(Br)cc2)ccc(OC)c1OC` [TCMDC-132045] the “% Inhibition” value was 110%.
With `CC1(C)CC(NC(=O)NC2CCN(Cc3ccccc3)CC2)CC(C)(CNC(=O)NC2CCN(Cc3ccccc3)CC2)C1` (stereo not drawn) [TCMDC-139018] the “% Inhibition” value was 101.1%.
`COC(=O)C(NC(=O)c1ccc(-c2ccc(-c3nc4ccccc4[nH]3)s2)cc1)c1ccc(O)cc1` (stereo not drawn) [TCMDC-132371] was tested, and the “% Inhibition” value was -16.97%.
With `COc1cc2c(cc1C(F)(F)F)N(C(=O)Nc1cccc(-c3ccc(CN(C)C)cc3)c1)CC2` [TCMDC-139014] the “% Inhibition” value was 97.51%.
For `Oc1ccc(CN2CCC(NCc3cccc(C(F)(F)F)c3)CC2)cc1` [TCMDC-141655], the “% Inhibition” value was -19.37%.
For `Cc1noc(=O)c2ccc(NC(=O)C(O)(CSc3ccccc3)CC(C)C)cc12` (stereo not drawn) [TCMDC-135222], the “% Inhibition” value was 46.49%.
For `O=C(N[C@@H](CC1CCCCC1)C(=O)NC1CCCc2ccccc21)c1ccc(O)c(-c2ccc(Cl)c(Cl)c2)c1` (stereo partly drawn) [TCMDC-140869], the “% Inhibition” value was 28.8%.
`CCCc1cc(=O)oc2cc(OC)c(C(=O)CC(C)C)c(OC)c12` [TCMDC-138262] was tested, and the “% Inhibition” value was -48.84%.
`COc1ccc(-c2cc3ncnc(N4CCN(CCN5CCCC5)CC4)c3s2)cc1` [TCMDC-125055] was tested, and the “% Inhibition” value was -2.838%.
With `O=C(c1ccc(-c2cccc(-c3nc4cc(F)ccc4[nH]3)c2)cc1)N1CCCCC1CN1CCC(O)C1` (stereo not drawn) [TCMDC-132344] the “% Inhibition” value was 80.27%.
`O=C(NCCCCCN1CCC(c2c[nH]c3ccccc23)CC1)Nc1ccc(Cl)c(Cl)c1` [TCMDC-139117] was tested, and the “% Inhibition” value was 79.3%.
`CN1CCCC1CCOc1ccc2c(c1)N(C(=O)Nc1cc(Br)cc(C(F)(F)F)c1)CC2` (stereo not drawn) [TCMDC-140247] was tested, and the “% Inhibition” value was 47.25%.
In the case of `COc1nc2c(N3CCN(CCNCc4ccc5c(n4)NC(=O)CS5)CC3)ccnc2cc1F` [TCMDC-135193], the “% Inhibition” value is reported as -2.167%.
`Cc1ccc(N/C(N)=N/c2ncccc2OCc2c(F)cccc2Cl)cc1` [TCMDC-138944] was tested, and the “% Inhibition” value was 83.96%.
In the case of `CCCCCC(C)N=C(Nc1ccc(C#N)cc1O)Nc1ccccc1Br` (stereo not drawn) [TCMDC-140129], the “% Inhibition” value is reported as -25.57%.
For `Cc1ccccc1Oc1ccc(Nc2ccnc(Nc3cccc(C(N)=O)c3)n2)cc1C(F)(F)F` [TCMDC-138601], the “% Inhibition” value was 1.674%.
In the case of `CCc1cc(Cc2cnc(N)nc2N)cc(CC)c1OC` [TCMDC-137697], the “% Inhibition” value is reported as -15.83%.
With `CC(C)N1CCN(C(CN2CCN(CCCOc3ccc(-c4ccccc4)cc3)CC2)c2ccc(F)cc2)CC1` (stereo not drawn) [TCMDC-135497] the “% Inhibition” value was 69.79%.
With `O=C(/C=C/c1ccc(Cl)c(Cl)c1)NCCCCCN1CCC(C(=O)Nc2cccc(Cl)c2)CC1` [TCMDC-136120] the “% Inhibition” value was -13.38%.
`NC1CCN(Cc2ccc(-c3ccc(-c4nc5cc(F)ccc5[nH]4)cc3)cc2)C1` (stereo not drawn) [TCMDC-133872] was tested, and the “% Inhibition” value was 102.5%.
With `CC(=O)Nc1ccc(CN(Cc2ccc(F)cc2)Cc2ccc3c(c2)OCO3)cc1` [TCMDC-140255] the “% Inhibition” value was 12.12%.
`CCN(CC)c1nc(-c2ccccc2)cc(-c2ccccc2)c1C#N` [TCMDC-125830] was tested, and the “% Inhibition” value was -26.16%.
For `CN(C)CCCNCCS(=O)(=O)c1cccc(Nc2ccc(-c3cccc(N(C)C)c3)cn2)c1` [TCMDC-134369], the “% Inhibition” value was 11.18%.
With `Cc1cnc(C[S+]([O-])c2nc3ccc(C(F)(F)F)cc3[nH]2)cc1OCc1ccccc1` (stereo not drawn) [TCMDC-131542] the “% Inhibition” value was 10.44%.
In the case of `CN1CCN(CC(=O)Nc2cccc(-c3cccc(-c4nc5ccc(F)cc5[nH]4)c3)c2)CC1` [TCMDC-136974], the “% Inhibition” value is reported as 72.37%.
In the case of `Cc1[nH]c(C)c(-c2ccc(Nc3ccc(C(F)(F)F)cn3)cc2)c(=O)c1Br` [TCMDC-135546], the “% Inhibition” value is reported as 74.1%.
`CS(=O)(=O)c1cccc(-c2cnc3[nH]cc(-c4ccc(CCC(=O)O)cc4)c3c2)c1` [TCMDC-136223] was tested, and the “% Inhibition” value was 14.42%.
`CCNc1cc(C(=O)N[C@@H](Cc2ccccc2)[C@H](O)CNC(C)(C)c2cccc(OC)c2)cc(N2CCCC2=O)c1` [TCMDC-138895] was tested, and the “% Inhibition” value was -11.4%.
For `CC(C)CCN1CCCN(Cc2cccc(C(=O)Nc3ccc(C(C)(C)C)cc3)c2)CC1` [TCMDC-136605], the “% Inhibition” value was -26.48%.
With `Nc1nc(N)c2cc(S(=O)(=O)c3ccc4ccccc4c3)ccc2n1` [TCMDC-137192] the “% Inhibition” value was 3.776%.
For `O=C(O)C1CC(=O)N(c2ccc(Cl)cc2)C1` (stereo not drawn) [TCMDC-125862], the “% Inhibition” value was 2.166%.
For `CCN(CC)CCn1c2ccccc2c2ccc(C(=O)Nc3ccc4sc(C)nc4c3)cc21` [TCMDC-135280], the “% Inhibition” value was -1.763%.
With `Nc1nc2ccc(CN(C=O)c3ccc(C(=O)N[C@@H](CCC(=O)O)C(=O)O)cc3)cc2c(=O)[nH]1` [TCMDC-132048] the “% Inhibition” value was 3.734%.
In the case of `O=C(c1cc2nc3c(c(C(F)(F)F)n2n1)CCc1ccccc1-3)N1CCN2CCCC2C1` (stereo not drawn) [TCMDC-123850], the “% Inhibition” value is reported as 0.1952%.
With `CC1CN(c2cnn(Cc3ccc(NC(=O)Nc4cccc(C(F)(F)F)c4)cc3)c(=O)c2Cl)CC(C)N1` (stereo not drawn) [TCMDC-141938] the “% Inhibition” value was -19.52%.
For `O=C([C@H]1CCCCN1c1ccc([N+](=O)[O-])c2ccccc12)N1CCN(c2ncccn2)CC1` [TCMDC-135504], the “% Inhibition” value was -25.11%.
`COc1ccc(CCNC(=O)c2cc3c(=O)n4cccc(C)c4nc3n(C)c2=N)cc1` [TCMDC-125129] was tested, and the “% Inhibition” value was 30.65%.
`CC(C)C[C@@H](/C=N/N1CCNC1=O)NC(=O)[C@H](CC(C)C)NC(=O)c1ccc(OCCN2CCOCC2)cc1` [TCMDC-136227] was tested, and the “% Inhibition” value was 6.84%.
For `COc1ccc2nc(/C=C/c3cccc4ccc(C)nc34)[nH]c2c1` [TCMDC-138821], the “% Inhibition” value was -26.73%.
With `Cc1cc(N2CCN(C)CC2)nc2ccc(NC(=O)Cc3cccc(C(F)(F)F)c3)cc12` [TCMDC-123590] the “% Inhibition” value was 92.11%.
`CN1CCCC(CN2CCN(Cc3cccc(-c4ccc(-c5nc6ccccc6[nH]5)s4)c3)CC2)C1.O=C(O)C(F)(F)F` (stereo not drawn) [TCMDC-133904] was tested, and the “% Inhibition” value was 49.15%.
`Cc1cccc2[nH]c(-c3ccc(-c4cccc(NC(=O)c5cnn6cccnc56)c4)cc3)nc12` [TCMDC-136865] was tested, and the “% Inhibition” value was 23.94%.
In the case of `COc1cc2nc(N3CCC(CNC(=O)c4ccc(OC(F)(F)F)cc4)CC3)nc(N)c2cc1OC.O=C(O)C(F)(F)F` [TCMDC-138211], the “% Inhibition” value is reported as -26.96%.
With `CNCC(O)c1cc(Cl)c(Cl)cc1C` (stereo not drawn) [TCMDC-131255] the “% Inhibition” value was 13.21%.
In the case of `Cc1cc(N2CCCC2)nc(Nc2ccc(NC(=O)c3ccccc3C)cc2)n1` [TCMDC-124711], the “% Inhibition” value is reported as -8.542%.
With `O=C(NC1CC1)c1ccc(Cn2c(SCc3cccc([N+](=O)[O-])c3)nc3ccccc3c2=O)cc1` [TCMDC-123577] the “% Inhibition” value was 43.52%.
`O=C(Nc1ccccc1)N(Cc1cccc(-c2cccc(CNCc3ccc4c(c3)OCO4)c2)c1)C1CCN(Cc2ccccc2)CC1` [TCMDC-140590] was tested, and the “% Inhibition” value was 57.66%.
With `O=C(Nc1ccccc1)N(Cc1cccc(-c2ccc(CNC3CCCC3)cc2)c1)C1CCN(Cc2ccccc2)CC1` [TCMDC-140589] the “% Inhibition” value was 100.6%.
